According to the OligoGym collection:

These sequences were tested against AMOTL1 (assay: pooled miR-30 sensor sort-seq; sequence = guide strand). Settings: shRNA.
Further: reference of the scale not given here.

| Sequence | sensor-assay potency score (higher = more potent) |
| --- | --- |
| TTTTTCAAACTTGTGGAGCTTG | 0.0773 |
| TTGCAGTCCGCACTGCTGCTAA | -0.698 |
| TTGTCAGTCTGTGTGCTGCTGT | 0.0814 |

Each sequence was assayed against AMPH in the same assay as above. Settings: shRNA.

| Sequence | sensor-assay potency score (higher = more potent) |
| --- | --- |
| TCTGCATACACATAGATCCAGG | -1.05 |
| TAACAAAAGTGAACTCTTCAGG | -0.296 |
| TTTTTGATGGAAGTCTTCCCAC | -0.336 |
| TAACATAAAATCCAACTCGTCT | -0.296 |
| TAAATGAACCACCAGAAGCCGG | -1.23 |
| TGATTTGGACTTGCTGTCGGGC | -0.73 |
| TAGAGATTCGACTCTCATCCTT | 0.077 |
| TCATAGTCCACTAGCTTCCTGC | -0.747 |
| TTTTACTTTAGAACAATCTGTG | 0.225 |
| TTCTTCGAACTGTTCGTCTTTT | -0.66 |
| TTGTCTGTGAAGGTGACCGAGG | -0.658 |
| TTTACTTTAGAACAATCTGTGA | -0.223 |
| TTGTGAATAATGAAGTATCCTG | -0.215 |
| TTGATTGCTGCTAAATATCCTC | -0.275 |
| TAATTCATCACATCTTCTGCAG | -0.0381 |
| TTTTTTGCACACATGCTCCATT | -0.524 |
| TTCTGGAACAAAGTTGTCCTCA | -0.205 |
| AAACTCTTCAAACACTTTCTGT | -0.65 |
| TTACTTTAGAACAATCTGTGAA | -0.181 |
| TTTCCTTATGAAACTTGGCTTC | -0.107 |
| TTGCTGCTAAATATCCTCGGAG | -0.441 |
| TTAACATAAAATCCAACTCGTC | -0.669 |
| TACTTTAGAACAATCTGTGAAG | -0.229 |
| TAGTCCACTAGCTTCCTGCTGC | 0.262 |

Each sequence was assayed against AMY2A in the same assay as above. Settings: shRNA.

| Sequence | sensor-assay potency score (higher = more potent) |
| --- | --- |
| TACATTGCGGAAAATAACCATG | -1.22 |
| TTTACCATCATTGAAATCCCAT | -0.145 |
| TTAAGTAAGACATCTTCTCTCC | 0.353 |
| TTAAAGAAAATGACCAGTCATC | -0.896 |
| TTATCCACAAAGACAAGCGCTC | -0.172 |
| TTGTACAGCCTAGCATCCCAGA | -1.14 |

The sequences below were run against ANAPC5 in the same assay as above. Settings: shRNA.

| Sequence | sensor-assay potency score (higher = more potent) |
| --- | --- |
| TTTTTGATCACATAACATCCAT | 0.00973 |
| ATAGCTATCGGATCTCTTCTGC | 0.457 |
| TTTTGATCACATAACATCCATA | -1.19 |
| TACAGTTTAAACACTTGGCTGA | 0.833 |
| TTGAACTGAAAACATCTTGGAC | -0.413 |
| TCACATAACATCCATAACTGGG | -0.755 |
| TACACTTGTTTTGTGAACCTCT | 0.756 |
